# In PubChem BioAssay (EPA / NIEHS):
# Records with an inconclusive call do not appear. A structure can be active in one record and inactive in another. Active and inactive are the calls of the source. The calls were made as follows: active = hit-call score of the fitted dose curve at least 0.9, where 1 is the maximum; inconclusive = response in the unintended direction; inactive = score below 0.9.
# Biological target: human CYP4F12, CYP4F12 (gene 66002) (UniProt Q9HCS2)
# Experiment: NVS_ADME_hCYP4F12: NovaScreen (NVS) CYP450-related Enzyme Activity (ADME) Assay for human CYP4F12 (AID 2283111)
# Outline: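 Cell-free fluorescence assay of recombinant human CYP4F12 activity on a specific substrate, read 0.5 h after dosing. Primary screen in duplicate at 10 uM, then concentration series for actives; loss of signal fitted against acetonitrile negative control.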
# Chain of human CYP4F12, CYP4F12 (gene 66002) (Q9HCS2 whole entry, looked up): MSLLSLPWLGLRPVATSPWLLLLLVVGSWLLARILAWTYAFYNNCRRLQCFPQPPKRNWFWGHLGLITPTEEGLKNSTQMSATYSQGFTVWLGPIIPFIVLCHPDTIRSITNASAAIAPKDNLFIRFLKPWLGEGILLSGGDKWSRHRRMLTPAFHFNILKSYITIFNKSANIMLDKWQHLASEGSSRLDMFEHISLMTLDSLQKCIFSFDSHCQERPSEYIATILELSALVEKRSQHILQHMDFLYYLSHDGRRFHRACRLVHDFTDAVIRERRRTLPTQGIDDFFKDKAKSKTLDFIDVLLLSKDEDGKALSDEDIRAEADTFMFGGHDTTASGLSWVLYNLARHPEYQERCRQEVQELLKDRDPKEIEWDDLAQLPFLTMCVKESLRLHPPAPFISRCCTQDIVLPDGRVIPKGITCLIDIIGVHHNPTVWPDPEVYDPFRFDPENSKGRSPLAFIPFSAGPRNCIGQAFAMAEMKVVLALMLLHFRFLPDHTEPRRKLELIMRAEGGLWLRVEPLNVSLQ
Compound,outcome,AC50
CN1CCC[C@H]1c1cccnc1,inactive,–
CCOC(N)=O,inactive,–
CN(C)C(=O)NC1(c2ccccc2)CCN(CC[C@@]2(c3ccc(F)c(F)c3)CN(C(=O)c3ccccc3)CCO2)CC1,inactive,–
O=C1NC(=O)C(c2ccccc2)(c2ccccc2)N1,inactive,–
Cc1occc1C(=O)Nc1ccc(C(=O)N2CCC(F)(F)/C(=C\C(=O)N3CCC(N4CCCCC4)CC3)c3ccccc32)cc1,–,1.24 µM (active)
Nc1nc(Cl)nc2c1ncn2[C@H]1C[C@H](O)[C@@H](CO)O1,inactive,–
CCc1ccc(O)c(C(C)(C)C)c1,inactive,–
CC(C)CCCCCCc1ccc(O)cc1,inactive,–
CCCCC(CC)COC(=O)c1ccccc1C(=O)O (stereo not drawn),inactive,–
CC[C@H](C)C(=O)O[C@H]1C[C@@H](C)C=C2C=C[C@H](C)[C@H](CC[C@@H]3C[C@@H](O)CC(=O)O3)[C@H]21,inactive,–
CC(C)NCC(O)c1ccc(O)c(O)c1 (stereo not drawn),–,2.13 µM (active)
COc1cccc([C@H](O)C2CCN(CCc3ccc(F)cc3)CC2)c1OC,–,0.441 µM (active)
Cc1ccccc1Cl,–,7.95 µM (active)
COC(=O)CCC(=O)OC,inactive,–

# Biological target: rat CYP2C12, Cyp2c12 (gene 25011) (UniProt P11510)
# Sequence (P11510 whole entry, looked up): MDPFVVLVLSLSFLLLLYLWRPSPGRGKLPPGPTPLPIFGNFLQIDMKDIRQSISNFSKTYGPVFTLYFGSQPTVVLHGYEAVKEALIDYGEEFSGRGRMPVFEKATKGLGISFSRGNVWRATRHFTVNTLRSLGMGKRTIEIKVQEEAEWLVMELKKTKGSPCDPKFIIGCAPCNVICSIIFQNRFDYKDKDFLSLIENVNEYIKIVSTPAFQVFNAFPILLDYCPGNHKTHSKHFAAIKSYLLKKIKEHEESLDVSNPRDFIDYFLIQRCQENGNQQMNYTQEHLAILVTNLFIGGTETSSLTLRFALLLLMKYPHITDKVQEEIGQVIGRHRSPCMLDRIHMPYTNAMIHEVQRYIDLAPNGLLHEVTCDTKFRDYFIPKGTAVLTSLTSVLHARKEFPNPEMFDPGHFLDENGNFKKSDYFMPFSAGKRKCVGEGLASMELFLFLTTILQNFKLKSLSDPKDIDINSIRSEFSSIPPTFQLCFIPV
# Experiment: NVS_ADME_rCYP2C12: NovaScreen (NVS) CYP450-related Enzyme Activity (ADME) Assay for rat CYP2C12 (AID 2283119)
# Experimental: NVS_ADME_rCYP2C12 is a biochemical, single-readout assay that uses extracted gene-proteins in a cell-free assay. Measurements were taken 0.5 hour after chemical dosing in a 96-well plate.NVS_ADME_rCYP2C12 is one of one assay component(s) measured or calculated from the NVS_ADME_rCYP2C12 assay. It is designed to make measurements of enzyme activity, a form of enzyme reporter, as detected with fluorescence intensity signals by Fluorescence technology.Data from the assay component NVS_ADME_rCYP2C12 was analyzed into 1 assay endpoint. This assay endpoint, NVS_ADME_rCYP2C12, was analyzed in the positive analysis fitting direction relative to Acetonitrile as the negative control and baseline of activity. Using a type of enzyme reporter, loss-of-signal activity can be used to understand changes in the enzymatic activity as they relate to the gene Cyp2c12. Furthermore, this assay endpoint can be referred to as a primary readout, because this assay has produced multiple assay endpoints where this one serves a enzymatic activity function. To generalize the intended target to other relatable targets, this assay endpoint is annotated to the cyp intended target family, where the subfamily is xenobiotic metabolism.
# Binding assays used specific radioligands (tritiated, iodinated) with non-radioactive competitive displacement ligands in agonist or antagonist protocols (as indicated) and various reference compounds and inhibitors to titrate specific binding to receptors and transporters. Most enzyme assays (CYPs, kinases, phosphatases, proteases, HDACs) used recombinant protein and specific substrates (fluorescence mostly, some colorimetric and radioactive) and inhibitors, followed by a biochemical separation of substrate and product. All assays for the biochemical HTS were initially run in duplicate at a single concentration (10 uM for CYP450 assays and 25 uM for all others). […] Each assay was run with positive and negative controls, and concurrent controls on every plate. The follow-up (secondary) screen tested active chemical-pairs in concentration series, as well as a few additional assays not tested in the primary screen, some selected negative inactives, and several cases re-run in the concentration series for confirmatory purposes.
Compound,AC50,outcome
CC(C)(C)[C@@H](O)[C@@H](Cc1ccc(Cl)cc1)n1cncn1,5.82 µM (active),–
COC(=O)c1ccccc1S(=O)(=O)NC(=O)Nc1nc(OC(F)F)cc(OC(F)F)n1,–,inactive
S=C([S-])NCCNC(=S)[S-].[Mn+2],–,inactive

# Biological target: human Acetylcholinesterase (AChE), ACHE (gene 43) (UniProt P22303)
# Sequence (P22303 whole entry, looked up): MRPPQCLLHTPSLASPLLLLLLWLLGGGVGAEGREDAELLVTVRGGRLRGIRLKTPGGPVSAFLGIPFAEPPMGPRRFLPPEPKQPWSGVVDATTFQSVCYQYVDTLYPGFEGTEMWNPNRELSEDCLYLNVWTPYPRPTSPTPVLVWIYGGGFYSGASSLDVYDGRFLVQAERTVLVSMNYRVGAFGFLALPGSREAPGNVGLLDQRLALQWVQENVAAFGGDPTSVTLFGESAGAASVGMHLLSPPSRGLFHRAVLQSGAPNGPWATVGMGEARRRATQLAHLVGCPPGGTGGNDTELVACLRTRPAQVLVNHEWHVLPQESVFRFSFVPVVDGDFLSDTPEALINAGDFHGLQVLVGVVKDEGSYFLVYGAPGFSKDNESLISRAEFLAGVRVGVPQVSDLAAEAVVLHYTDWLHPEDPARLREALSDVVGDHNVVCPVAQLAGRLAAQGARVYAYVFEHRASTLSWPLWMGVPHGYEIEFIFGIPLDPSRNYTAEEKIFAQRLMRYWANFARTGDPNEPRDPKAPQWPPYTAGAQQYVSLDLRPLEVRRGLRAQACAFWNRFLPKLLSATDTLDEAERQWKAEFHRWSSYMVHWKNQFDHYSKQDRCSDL
# Experiment: NVS_ENZ_hAChE: NovaScreen (NVS) Enzymatic Assay for human Acetylcholinesterase (AChE) (AID 2283129)
# Outline: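 Cell-free colorimetric enzyme-activity assay; compounds read 0.33 hour after dosing, loss of signal vs DMSO baseline. Primary screen in duplicate at 25 uM single concentration, with active compounds retested in concentration series.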
Compound,AC50,outcome
CCCCC(CC)COP(=O)(OCC(CC)CCCC)OCC(CC)CCCC (stereo not drawn),32.7 µM (active),–
COc1cccc(-c2ccc(/C=C\CN3CCCCCC3)cc2Cl)c1,22.6 µM (active),–
O=C(OC[C@H]1O[C@@H](OC(=O)c2cc(O)c(O)c(OC(=O)c3cc(O)c(O)c(O)c3)c2)[C@H](OC(=O)c2cc(O)c(O)c(OC(=O)c3cc(O)c(O)c(O)c3)c2)[C@@H](OC(=O)c2cc(O)c(O)c(OC(=O)c3cc(O)c(O)c(O)c3)c2)[C@@H]1OC(=O)c1cc(O)c(O)c(OC(=O)c2cc(O)c(O)c(O)c2)c1)c1cc(O)c(O)c(OC(=O)c2cc(O)c(O)c(O)c2)c1,0.644 µM (active),–
CC/C(=C(\c1ccccc1)c1ccc(OCCN(C)C)cc1)c1ccccc1,17 µM (active),–
CCCCC(CC)COC(=O)c1ccc(C(=O)OCC(CC)CCCC)cc1 (stereo not drawn),–,inactive
CCCCCCC(CCCCCCCCCCC(=O)OCC(COC(C)=O)OC(C)=O)OC(C)=O (stereo not drawn),–,inactive
O=C1c2c(O)cccc2Cc2cccc(O)c21,0.484 µM (active),–
CCCCCCOC(=O)CC(CC(=O)OCCCCCC)(OC(=O)CCC)C(=O)OCCCCCC,–,inactive
O=C(c1ccc(OCCN2CCCCC2)cc1)c1c(-c2ccc(O)cc2)sc2cc(O)ccc12,0.0103 µM (active),–
c1ccc2c(c1)-c1cccc3c1c-2cc1ccccc13,–,inactive
CC(C)CCCCCCCOC(=O)CCCCC(=O)OCCCCCCCC(C)C,7.43 µM (active),–
COC(=O)c1ccccc1S(=O)(=O)NC(=O)Nc1nc(OC(F)F)cc(OC(F)F)n1,–,inactive
O=C1OC(c2ccc(O)cc2)(c2ccc(O)cc2)c2ccccc21,–,inactive
Nc1ccc2c(c1)C(=O)c1ccccc1C2=O,–,inactive
S=C([S-])NCCNC(=S)[S-].[Mn+2],–,inactive
O=C1c2ccccc2C(=O)N1CCc1noc(-c2ccc(CN3CCCCCC3)s2)n1,13.8 µM (active),–
CCN(C(=O)c1cc(C)cc(OC[C@H](C)Nc2ccncc2)c1)C(C)C,6.7 µM (active),–
CCCCC(CC)COC(=O)CCCCCCCC(=O)OCC(CC)CCCC (stereo not drawn),–,inactive
CNS(=O)(=O)c1cc(C(=O)N2CCC(CCN3C4CCC3CC(n3c(C)nc5ccccc53)C4)(c3cccc(F)c3)CC2)c(Cl)cc1F (stereo not drawn),–,inactive
CN(C)C(=O)NC1(c2ccccc2)CCN(CCC[C@]2(c3ccc(Cl)c(Cl)c3)CCCN(C(=O)c3ccccc3)C2)CC1,5.13 µM (active),–
O=C(O)Cc1cc(I)c(Oc2cc(I)c(O)c(I)c2)c(I)c1,2.92 µM (active),–
CCCCCOC(C)=O,–,inactive
c1ccc2c(c1)Cc1ccccc1-2,–,inactive
NC(=O)N(O)[C@@H]1C=C[C@H](Oc2cccc(Oc3ccc(F)cc3)c2)C1,–,inactive
CCCCC(CC)COC(=O)CCCCCCCCC(=O)OCC(CC)CCCC (stereo not drawn),16.7 µM (active),–

# Biological target: human AMP-activated Protein Kinase, alpha 1 (AMPKa1), PRKAA1 (gene 5562) (UniProt Q13131)
# Sequence (Q13131 whole entry, looked up): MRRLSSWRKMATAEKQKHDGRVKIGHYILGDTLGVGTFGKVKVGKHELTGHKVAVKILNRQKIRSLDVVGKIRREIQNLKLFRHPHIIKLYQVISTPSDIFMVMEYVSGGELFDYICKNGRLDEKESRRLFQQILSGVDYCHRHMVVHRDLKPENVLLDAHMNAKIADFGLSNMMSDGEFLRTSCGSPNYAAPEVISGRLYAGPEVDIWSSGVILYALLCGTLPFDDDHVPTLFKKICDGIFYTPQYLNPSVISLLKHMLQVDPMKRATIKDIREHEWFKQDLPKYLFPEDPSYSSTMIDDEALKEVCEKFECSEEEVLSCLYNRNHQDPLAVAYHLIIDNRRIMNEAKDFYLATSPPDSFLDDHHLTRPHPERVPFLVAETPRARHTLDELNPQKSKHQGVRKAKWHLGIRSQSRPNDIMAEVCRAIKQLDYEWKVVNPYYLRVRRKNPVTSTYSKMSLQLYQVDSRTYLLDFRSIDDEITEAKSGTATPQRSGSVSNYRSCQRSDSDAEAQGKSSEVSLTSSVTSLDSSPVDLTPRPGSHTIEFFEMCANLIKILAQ
# Experiment: NVS_ENZ_hAMPKa1: NovaScreen (NVS) Enzymatic Assay for human AMP-activated Protein Kinase, alpha 1 (AMPKa1) (AID 2283130)
# Outline: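 Recombinant human AMPKα1 activity was measured cell-free by fluorescent substrate conversion with electrophoretic mobility-shift separation, 1 h after dosing. Duplicate single-point screening was at 25 uM; actives (≥30% inhibition) were retested in concentration-response up to 50 uM.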
Compound,AC50,outcome
COc1cccc(-c2ccc(/C=C\CN3CCCCCC3)cc2Cl)c1,34.6 µM (active),–
CC/C(=C(\c1ccccc1)c1ccc(OCCN(C)C)cc1)c1ccccc1,25.4 µM (active),inactive
CCOC(N)=O,–,inactive
CN(C)C(=O)NC1(c2ccccc2)CCN(CC[C@@]2(c3ccc(F)c(F)c3)CN(C(=O)c3ccccc3)CCO2)CC1,–,inactive
O=C(c1ccc(OCCN2CCCCC2)cc1)c1c(-c2ccc(O)cc2)sc2cc(O)ccc12,18.9 µM (active),–
S=C([S-])NCCNC(=S)[S-].[Mn+2],8.83 µM (active),–
O=C1c2ccccc2C(=O)N1CCc1noc(-c2ccc(CN3CCCCCC3)s2)n1,–,inactive
CC(C)CCCCCCc1ccc(O)cc1,–,inactive
CNS(=O)(=O)c1cc(C(=O)N2CCC(CCN3C4CCC3CC(n3c(C)nc5ccccc53)C4)(c3cccc(F)c3)CC2)c(Cl)cc1F (stereo not drawn),36 µM (active),–
CN(C)C(=O)NC1(c2ccccc2)CCN(CCC[C@]2(c3ccc(Cl)c(Cl)c3)CCCN(C(=O)c3ccccc3)C2)CC1,–,inactive
